# Bioassay records (PubChem BioAssay)
# TDP1 cell CPT – growth inhibition of DT40 Tdp1-/-;hTDP1 cells with camptothecin (screen for TDP1 inhibitors); chicken DT40 Tdp1-/-;hTDP1 cells + 20 nM CPT, ATP luminescence, 48 h; Potency, µM (doses to about 46.2 µM), for inactives: top-dose activity change, negative = growth inhibition, actives largely listed as inhibitors; 12% of 420,000 active; AID 686979; note: potency is the fitted concentration of half-maximal effect; % is set by controls: 0 for no effect and ±100 for the full control effect; nearly all actives have a fitted effect of over 55% in size
#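 Chicken DT40 Tdp1-/- cells stably complemented with human TDP1 were seeded at 400 cells/well in medium containing 20 nM camptothecin, exposed to pin-transferred compounds, and grown at 37 °C for at least 48 hr. Viability was read as ATP luminescence.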
# D3 ag – agonists of human D3 dopamine receptor; P35462; D3R DiscoveRx beta-arrestin cells, luminescence, 90 min; max activation, %; 0.58% of 410,000 active; AID 652048; in the data active = max activation above about 30%; note: 0% is about no effect
# Target sequence (P35462 whole entry, looked up): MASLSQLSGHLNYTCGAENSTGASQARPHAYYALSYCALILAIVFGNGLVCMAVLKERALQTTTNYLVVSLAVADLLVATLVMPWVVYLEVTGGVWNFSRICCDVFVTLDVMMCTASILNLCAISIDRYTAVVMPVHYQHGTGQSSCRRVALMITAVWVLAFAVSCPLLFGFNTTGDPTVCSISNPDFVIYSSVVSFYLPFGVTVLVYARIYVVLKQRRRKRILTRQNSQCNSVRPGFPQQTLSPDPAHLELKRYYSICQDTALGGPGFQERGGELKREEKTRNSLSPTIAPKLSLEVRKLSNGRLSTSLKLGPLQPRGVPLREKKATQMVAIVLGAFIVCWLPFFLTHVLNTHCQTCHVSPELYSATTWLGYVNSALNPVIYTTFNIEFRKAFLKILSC
#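 Agonist-mode cell screen: cells plated at 1500/well and incubated overnight at 37 °C, then exposed to library compounds for 90 min at 37 °C. Detection reagent was added for 30–60 min at room temperature, and luminescence was read.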
# IL1B secr inh – inflammasome signaling inhibition, IL-1 beta readout; THP-1 LPS/ATP IL-1B secretion, AlphaLISA, 16 h; active compounds read low; 4.7% of 360,000 active; AID 743279; activity change, % at 57.5 µM; in the data active = activity change below about -50%; inconclusive = mostly about -30% to -49%; note: % is set by controls: 0 for no effect and ±100 for the full control effect
#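 THP-1 cells pretreated 1 hr with compounds (up to 57.5 uM final), then stimulated with LPS (250 ng/mL final) plus ATP (1.25 mM final); secreted IL-1B measured by AlphaLISA after 16 hr, decreased signal indicating inhibition.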
# ClpP mod – qHTS Assay for Activators of ClpP. ATP-dependent Clp protease proteolytic subunit (Bacillus subtilis (strain 168)), P80244. Potency, µM (series often up to 57.5 µM), inactives show at the top dose activity change, negative = active. 1.9% of 340,000 active. AID 651965, 2013. purified B. subtilis ClpP, FRET peptide cleavage, 20 min; active = well fitted falling curve with a large enough effect; inconclusive = small, poorly fitted or top-dose-only effect; inactive = no such curve, though single readings can be large or run the other way; note: potency is the fitted concentration of half-maximal effect; the source files actives as falling curves though it sought activators and does not explain the sign; nearly all actives have a fitted effect of over 65% in size
#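 ClpP 10 microg/mL final, pH 8 Tris/KCl buffer with BSA, glycerol, Tween-20; compound pinned in; FRET-FV substrate; RT 20 min; Ex320/Em430; ΔFRET vs ADEP 5.8 microM, DMSO, no enzyme.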
# DT40 TDP1 no CPT – qHTS for Inhibitors of human tyrosyl-DNA phosphodiesterase 1 (TDP1): qHTS in cells in absence of CPT. DT40 Tdp1-/- hTDP1 cells, no CPT, ATP luminescence, 48 h. Potency, µM (top dose mostly 46.2 µM), without a hit: at the top dose activity change, negative = growth inhibition, hits mostly inhibitors. 15% of 420,000 active. AID 686978, 2013; note: potency is the fitted concentration of half-maximal effect; % is set by controls: 0 for no effect and ±100 for the full control effect; nearly all actives have a fitted effect of over 55% in size
#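 DT40 Tdp1-/-;hTDP1 cells, no CPT (DMSO vehicle only), 400 cells/well; compounds pin-transferred; ≥48 hr, 37 °C; CellTiter-Glo 30 min RT dark, luminescence read.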
# DRD3 antagonist – blocks the human D3 dopamine receptor; P35462; D3R cells, DiscoveRx beta-arrestin luminescence, antagonist mode; active compounds read low; max response, negative = inhibition, %; 2.5% of 360,000 active; AID 652054; in the data active = max response below about -50%; inconclusive = no clear call, values can overlap the other calls; note: % is set by controls: 0 for no effect and ±100 for the full control effect
#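 Cells plated overnight at 1500 cells/well, then exposed to library compounds with dopamine controls for 90 minutes at 37 degrees C. DiscoveRx reagent added for 30–60 minutes at room temperature; luminescence read, quantitative HTS format.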
# Starred values were filed as active, the others as inactive; i = inactive; ? = inconclusive; / = no result given. Hits are enriched below; roughly 21% of the tested compounds scored in any of these assays. Unless noted, calls come from the whole dose curve; as a rule, active = well fitted inhibition curve with a large enough effect; inconclusive = small, poorly fitted or top-dose-only effect; inactive = flat fitted curve, though single readings scatter.
SMILES,TDP1 cell CPT,D3 ag,IL1B secr inh,ClpP mod,DT40 TDP1 no CPT,DRD3 antagonist
COc1cc(NC(=O)Cn2c(=O)n(Cc3ccccc3)c(=O)c3oc4ccccc4c32)cc(OC)c1,-4%,-3,/,?,-12%,/
COc1cc(=O)n2c(c1C(=O)NCc1ccc3c(c1)OCO3)CCN(C(=O)c1ccccc1F)CC2,4%,/,/,/,-15%,/
COc1ccc(CN(C(=O)COc2ccccc2OC)C2CCS(=O)(=O)C2)cc1 (centres undefined),-15%,1,/,1%,-18%,/
Cc1ccc(-c2c[nH]c(=S)n2-c2ccccc2F)cc1,?,1,-2,/,23µM*,-14
COc1ccccc1NC(=O)CSc1nnc2c3ccccc3n(C(C)C)c2n1,3.7µM*,12,/,-1%,4.6µM*,/
COc1ccccc1Cc1c(C2CCCCC2)nc2ccc(C)cn12,21µM*,-15,-17,6%,23µM*,?
CCOc1nc(C#N)nc(N(c2ccccc2)c2ccccc2)n1,1%,/,/,0%,-7%,/
CCOC(=O)c1ccc(-c2ccc(CO)o2)cc1,-10%,0,0,0.71µM*,0%,5
COc1ccc(-c2nnc(NC(=O)C3CCCO3)s2)cc1 (centres undefined),-11%,3,?,13µM*,-18%,23
CCN(C[C@H]1N[C@@](CC)(C(=O)OC)[C@H]2C(=O)N(C)C(=O)[C@@H]12)S(=O)(=O)c1ccc(C(C)(C)C)cc1,?,-13,-4,1%,?,6
COc1ccc(OC)c(C2C(C(=O)Nc3nc4ccccc4s3)=C(C)NC3=C2C(=O)CCC3)c1 (centres undefined),-26%,30*,91,28µM*,?,44
Cc1cccc(CCNC(=O)c2c[nH]c3ccc(S(=O)(=O)Nc4ccccc4F)cc3c2=O)c1,12µM*,4,/,-8%,?,/
O=S(=O)(c1cccc(F)c1)N1CCC(Oc2ccc(-n3cnnn3)cc2)CC1,16µM*,-2,/,1%,15µM*,/
Cc1ccc(NC(=O)c2sc3ncnc(N4CCN(c5ccccn5)CC4)c3c2C)c(C)c1,?,9,?,-28%,18µM*,32
COC(=O)c1cc(Br)c(=O)n(CCN2CCCC2)c1,9%,-1,32,-5%,-19%,0
CCc1nn2c(=O)c(S(=O)(=O)Nc3ccc(C(C)C)cc3)c(C)nc2s1,?,5,12,2%,16µM*,31
COC(=O)c1ccc(/C=N/NS(=O)(=O)c2cc(C)ccc2C)cc1,?,-49,1,1%,-16%,-82*
COc1ccc(-c2nc(CN3CCN(c4ccccc4OC)CC3)c(C)o2)cc1,?,-35,-97*,-4%,?,-71*
COc1ccccc1NS(=O)(=O)c1cccc(C(=O)N2CCN(C(=O)c3ccco3)CC2)c1,10%,5,-3,-1%,8%,11
CN1CCc2c(sc(/N=C/c3ccco3)c2C(N)=O)C1,-15%,4,-6,7%,-25%,6
Cc1ccccc1Nc1nn2c(=O)c3ccc(C(=O)N4CCCC(C)C4)cc3nc2s1 (centres undefined),15µM*,-5,0,3%,16µM*,74
CC(=O)c1ccc(N2CCN(C(=O)c3cc4cc5cc(C)ccc5nc4s3)CC2)cc1,-3%,2,/,1%,19%,/
